SRC1 TRFRET art = TR-FRET detection interference compounds, primary screen, artefact control for PPARgamma SRC-1 recruitment agonists, biochemical, TR-FRET emission ratio. 99,000 tested, 0.34% active. TR-FRET ratio at 8 µM. TR-FRET detection artefact counter-screen; hits give high values. AID 1051, 2008; in the data active = TR-FRET ratio above about 2300
SRC3 TRFRET art = TR-FRET detection interference compounds, artefact control for PPARgamma SRC-3 recruitment agonists, biochemical, TR-FRET ratio. TR-FRET artefact counter-screen, PPARgamma/SRC-3 format; hits give high values. TR-FRET ratio at 8 µM. 99,000 tested, 0.39% active. AID 1048, 2008
TR-FRET SRC-2 ct = TR-FRET signal artefacts, primary screen, artefact control for PPARgamma SRC-2 agonist project, biochemical | TR-FRET artefact counter-screen; hits give high values | TR-FRET ratio at 8 µM | AID 1049, 2008 | 200,000 tested, 0.4% active
PPARg SRC3 recr = PPARgamma agonists recruiting SRC-3 coactivator, primary screen, biochemical | biochemical PPARgamma/SRC-3 coactivator recruitment assay | 200,000 tested, 0.26% active | AID 731, 2007 | activation, % at 8 µM; in the data active = activation above about 23%;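 also: 0% = DMSO and 100% = reference agonist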
Target sequence (P37231 whole entry, looked up): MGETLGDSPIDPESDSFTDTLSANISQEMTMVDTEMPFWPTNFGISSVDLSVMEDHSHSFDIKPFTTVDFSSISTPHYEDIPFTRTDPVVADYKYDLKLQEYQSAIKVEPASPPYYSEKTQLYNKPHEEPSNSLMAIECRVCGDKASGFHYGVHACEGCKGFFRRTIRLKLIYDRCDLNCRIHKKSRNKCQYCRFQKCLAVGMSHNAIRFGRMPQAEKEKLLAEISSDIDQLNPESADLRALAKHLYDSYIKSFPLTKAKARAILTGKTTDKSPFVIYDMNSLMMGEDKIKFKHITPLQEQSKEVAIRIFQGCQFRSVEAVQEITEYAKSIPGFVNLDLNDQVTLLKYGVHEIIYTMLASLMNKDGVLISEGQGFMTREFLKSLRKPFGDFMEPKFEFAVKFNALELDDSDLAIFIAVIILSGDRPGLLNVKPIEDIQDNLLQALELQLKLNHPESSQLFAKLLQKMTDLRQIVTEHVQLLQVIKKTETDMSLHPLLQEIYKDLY
PPARg SRC1 recr = PPARgamma agonists recruiting SRC-1 coactivator, primary screen, biochemical; 200,000 tested, 0.41% active; AID 631, 2007; PPARgamma-SRC-1 coactivator recruitment biochemical assay; activation, % at 8 µM; Peroxisome proliferator-activated receptor gamma (Homo sapiens), P37231; in the data active = activation above about 19%;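 also: 0% = DMSO and 100% = reference agonist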
PPARg SRC-2 ag = agonists of PPARg-SRC-2 recruitment, primary screen, biochemical, HTS; PPARgamma LBD-SRC-2 recruitment; Peroxisome proliferator-activated receptor gamma (Homo sapiens), P37231; activation, % at 8 µM; 200,000 tested, 0.34% active; in the data active = activation above about 22%;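 also: 0% = vehicle and 100% = reference agonist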
The depositor's hits bear a star; / = no result given. Most compounds without a hit are left out; they make up all but 0.9% or so of the library. Rule as the data show it, unless noted: active = TR-FRET ratio above about 2000; inactive = the rest.

SMILES	SRC1 TRFRET art	SRC3 TRFRET art	TR-FRET SRC-2 ct	PPARg SRC3 recr	PPARg SRC1 recr	PPARg SRC-2 ag
Cc1ccc(C(=O)Nc2ccc(N3CCCC3)cc2)cc1	1942	1531	1744	6	22*	5
Cc1cccc(N2C(=O)CC(Sc3nc(-c4ccccc4)c4cc(Cl)ccc4n3)C2=O)c1 (stereo not given)	/	/	2388*	-3	-1	-2
S=C(c1cn(CCOc2cccc3ccccc23)c2ccccc12)N1CCCC1	3691*	3153*	3070*	19	15	19
O=C(COC(=O)C1CCN(S(=O)(=O)c2cccs2)CC1)c1ccc2c(c1)OCCO2	/	/	2115*	-11	-6	-7
N#Cc1c(N)nc2c3c(sc(=N)c2c1N)NC(=O)CC3c1c(F)cccc1Cl (stereo not given)	/	/	1427	7	-2	0
Cc1cc2nc(-c3ccc(SCC(=O)N4CCc5ccccc54)nc3)[nH]c2cc1C	/	/	2115*	8	0	-1
Cc1ccc(N2C(=O)CSC2c2cccs2)cc1 (stereo not given)	/	/	1646	12	-3	5
CCCCNC(=S)Nc1ccc(-c2nc3ccc(C)cc3s2)cc1	1999	1753	1744	2	3	15
Cc1ccc(NC(=O)c2sc3ccccc3c2Cl)nc1	/	/	1782	12	36*	4
Cc1ccc2c(ccc(=S)n2C)c1	2278	2121*	1798	5	13	17
O=C(Nc1cccnc1Cl)C1c2ccccc2Oc2ccccc21	/	/	1601	7	4	6
O=C1OCCN1C(=O)[C@H]1[C@H](c2ccc(Cl)cc2)C(c2cccc(Cl)c2)=NN1c1ccccc1	3296*	2817*	2617*	8	11	16
C#CCNC(=O)C1=C[C@H](c2ccc(Br)cc2)[C@@H](CCCO)[C@H](OCC)O1	1979	1696	1545	3	4	11
NN1C(=O)NC(c2ccccc2)(c2ccccc2)C1=O	2063	1612	1537	1	5	-5
COc1ccc(/C(N)=N/OC(=O)CN(C)S(=O)(=O)c2ccccc2)cc1	1709	1502	1684	5	0	6
CCCCC(CC)c1nnc(NC(=O)c2cccs2)s1 (stereo not given)	1873	1670	1818	6	-2	22*
Cc1nc(N2CCCCC2)c2c(C)c(C(=O)Nc3cccc(C(F)(F)F)c3)sc2n1	2255	2057*	1762	12	7	14
O=C(NC1CCCCC1)C(c1ccc2ncccc2c1)N(Cc1ccc(F)cc1)C(=O)c1cccs1 (stereo not given)	/	/	1600	15	1	8
CCN(CC)CCCNC(=O)c1ccc2c(SCC(=O)O)c3c(nc2c1)CCC3	1924	1780	1661	5	9	23*
Cc1onc(-c2ccccc2)c1C(=O)Nc1nc(-c2ccccc2)cs1	/	/	2194*	6	1	1
COc1ccc(C2CC(c3ccc4ccccc4c3)=NN2C(=O)CSc2ncccn2)cc1 (stereo not given)	1782	2117*	1608	-4	3	9
CC(C)CCNC(=O)NC(=O)COC(=O)/C=C/c1cnc2ccccc2n1	/	/	2705*	1	10	64*
COc1ccc2nc(NC(=O)CCc3cc(OC)c(OC)c(OC)c3)sc2c1	1666	1684	1306	0	-8	-3
CN(C)CCNC(=O)Cn1nc(C(F)F)cc1C1CC1	/	/	1558	5	-10	-11
CCCCSC(=S)N(C)C1CCS(=O)(=O)C1 (stereo not given)	/	/	1488	-10	5	1
SMILES	SRC1 TRFRET art	SRC3 TRFRET art	TR-FRET SRC-2 ct	PPARg SRC3 recr	PPARg SRC1 recr	PPARg SRC-2 ag
Cc1ccc(C)c(CN2C(=O)C3CCCN3c3ccc(C#N)cc32)c1 (stereo not given)	/	/	1692	10	0	1
CS(=O)(=O)c1ccccc1-c1nnc(-c2ccc(Cl)cc2)o1	1928	1694	1576	1	1	-3
Cc1cc(C(=O)N/N=C/c2cccc([N+](=O)[O-])c2O)n[nH]1	2259	2114*	1799	4	8	18
COc1ccccc1CNC(=O)CCCOc1cc(=O)n(C)c2ccccc12	/	/	1525	9	2	8
COc1cc(OC)cc(C(=O)NCC(=O)OCC(=O)/C=C2/N(C)c3ccccc3C2(C)C)c1	1763	1511	1591	-3	2	-4
Cc1ccccc1OCC(=O)Nc1sc(C(=O)Nc2cccc(C)c2C)c(C)c1C#N	/	/	1740	5	24*	5
COC(=O)c1ccc(N2CCN(C)CC2)c(NC(=O)c2cc3ccccc3o2)c1	/	/	1388	-8	-3	-7
Cc1cccc(C)c1NC(=S)Nc1c(C)n(C)n(-c2ccccc2)c1=O	1821	1560	1391	-5	26*	-1
CCOC(=O)CC(=O)CSc1nc(-c2ccccc2)cc(-c2ccccc2)c1C#N	2069	2399*	2021*	8	10	12
CN(C)CCNC(=S)Nc1ccc(F)c(F)c1F	1801	1549	1417	-2	-2	1
COc1ccc(-c2csc(N(CCc3ccc(OC)c(OC)c3)C(=O)COc3ccccc3)n2)cc1	/	/	2007*	11	15	3
COc1ccc(-c2noc(-c3ccc(Br)o3)n2)cc1OC	/	/	1607	36*	6	-1
Cc1cccc(OCC(=O)N/N=C/CC(C)c2ccccc2)c1C (stereo not given)	1907	1592	1654	1	-2	-2
O=C(CSc1nnc(-c2ccco2)o1)c1ccc[nH]1	1653	1720	1597	1	1	2
CC(C)Oc1cccc(C(=O)C2CCCN(S(C)(=O)=O)C2)c1 (stereo not given)	1883	1223	1672	2	0	-2
C=CCOc1cccc(NC(=O)c2ccccc2SC)c1	1818	1636	1440	-2	3	3
N#Cc1cnn(-c2nc(SCc3ccccc3)nc3sc4c(c23)CCCC4)c1N	/	/	2441*	7	9	5
O=[N+]([O-])c1ccc(N/N=C/c2c[nH]c3ccccc23)cc1	/	/	1738	6	-1	12
CC(C)c1nnc(NC(=O)c2cccc(NC(=O)C(F)(F)F)c2)s1	1816	1623	1976*	4	4	7
Cc1ccc(S(=O)(=O)N2CCC(=O)N(C(COCc3ccc(C(F)(F)F)cc3)Cc3ccccc3)CC2)cc1 (stereo not given)	1562	1564	1307	-5	-2	-4
COc1cc2[nH]c(=S)n(NC(=O)c3ccccc3)c(=O)c2cc1OC	/	/	2013*	20	16	20
C=CCC1Cc2c(Br)cccc2C(CC=C)N1 (stereo not given)	2057	1570	2035*	2	3	5
COc1ccc(CSCC(=O)N/N=C/c2ccc(OCC(=O)NCc3ccco3)cc2)cc1	/	/	1647	5	7	-1
O=C(CCSCc1ccccc1Cl)NCc1cccs1	2618*	1723	1617	-5	28*	2

Screens: PubChem, The Scripps Research Institute Molecular Screening Center
